# Compounds with a hit are over-represented: about 21% of the library has one in this group of screens.
# Shiga inhibitor: A qHTS for Small Molecule Inhibitors of Shiga Toxin | Vero cells, Shiga toxin protein synthesis inhibition reporter | inhibition, % at 38.7 µM | 9.2% of 290,000 active; in the data active = inhibition mostly above about 28%, no sharp cut-off; inactive = mostly below about 43%; note: 0% is about no effect
# Cycloheximide cs: Cycloheximide Counterscreen for Small Molecule Inhibitors of Shiga Toxin; cell reporter, cycloheximide protein synthesis inhibition counterscreen; max response, %; 12% of 300,000 active; AID 2314, 2010; in the data active = max response mostly above about 13%, no sharp cut-off; inactive = mostly below about 14%; note: read at 38.3 µM for the half of the compounds with a filed dose; 0% is about no effect
# Pf growth 96h: Primary qHTS for delayed death inhibitors of the malarial parasite plastid, 96 hour incubation; P. falciparum luciferase reporter growth, 96 h; Potency, µM (titrated, usually from 28.7 µM), without a hit: at the top dose activity change, negative = inhibition, hits mostly inhibitors; 6.9% of 320,000 active; note: potency is the fitted concentration of half-maximal effect; % is set by controls: 0 for no effect and ±100 for the full control effect
#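 96 h incubation, 37 C, 5% CO2, of luciferase-reporter P. falciparum-infected RBCs (2% hematocrit, 0.05% parasitemia final) with test compounds; endpoint luminescence.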
# Pf growth 48h: Primary qHTS for delayed death inhibitors of the malarial parasite plastid, 48 hour incubation; P. falciparum luciferase growth in erythrocytes, 48 h; Potency, µM (titrated, usually from 28.7 µM), for inactives: at the highest dose activity change, negative = inhibition, actives largely listed as inhibitors; 5.9% of 310,000 active; note: potency is the fitted concentration of half-maximal effect; % is set by controls: 0 for no effect and ±100 for the full control effect
#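 Here the parasites carry a stable luciferase gene and grow inside erythrocytes in Albumax-based RPMI medium with compound for one erythrocytic cycle. Activity is scored as loss of luminescent signal.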
# NS1 function inh: qHTS Assay for Inhibitors of Influenza NS1 Protein Function | Potency, µM (doses to about 46.1 µM), inactives show top-dose activity, positive = more growth | 0.4% of 270,000 active | AID 2326, 2010; calls by dose curve; note: potency is the fitted concentration of half-maximal effect; actives are rising curves; nearly all actives have a fitted effect of over 50% in size
#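 Compounds were scored for reversing the slow growth caused by influenza A NS1 in S. cerevisiae, measured by optical density at 600 nm. Assay medium contained 2% galactose at pH 6.0; NS1-free yeast of the same strain were the positive control.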
# The depositor's hits bear a star; u = inconclusive; x = no result shown. Unless noted, calls come from the whole dose curve; as a rule, active = well fitted inhibition curve with a large enough effect; inconclusive = small, poorly fitted or top-dose-only effect, or another doubt; inactive = no such curve, though single readings can be large or run the other way.
SMILES,Shiga inhibitor,Cycloheximide cs,Pf growth 96h,Pf growth 48h,NS1 function inh
CCCC(=O)N(c1ccc(OCC)cc1)C1C=CS(=O)(=O)C1 (centres undefined),-8.4,-1.9,-8.9%,-4.5%,-3.2%
CC(=O)Nc1ccc(S(=O)(=O)Nc2cccc(-c3cn4cccnc4n3)c2)cc1,-3.3,11.2,7.7%,u,x
CC1CCCC/C1=N\NC(=S)Nc1ccccc1 (centres undefined),29.7,18.2*,u,-29.5%,-0.4%
Cc1ccc(-c2csc(Cc3nc(-c4ccc5c(c4)CCC(=O)N5)cs3)n2)cc1,-12.0,-1.0,-4.4%,0.9%,22.9%
CC(C)NC(=O)c1ccc(N2CCOCC2)nc1,5.0,9.0,4.6%,x,-7.1%
CCOc1ccccc1NC1=C(Cl)C(=O)N(c2ccc(OC)cc2)C1=O,13.2,0.5,35.1%,-4.4%,-4.7%
CCc1ccc(Nc2cc(C)nc3ncnn23)cc1,x,-1.8,0.8%,3.29µM*,-3.6%
CS(=O)(=O)N1N=C(c2ccco2)CC1c1ccccc1 (centres undefined),-2.0,-2.0,-21.2%,42.2%,1.1%
CCN(C(=O)c1ccc(NC(C)=O)cc1)c1ccccc1,-2.9,7.5,-9.6%,x,2.8%
N/C(=N\OC(=O)c1ccc(Cl)c([N+](=O)[O-])c1)c1ccccn1,140.9*,72.3*,u,72.4%,x
CCOC(=O)Nc1ccc2c(c1)N(C(=O)CN1CCN(C)CC1)c1ccccc1CC2,x,-2.6,u,u,-2.1%
Cc1ccc(C2C3CN(C(C)C)CC=C3C(C#N)=C(N)C2(C#N)C#N)cc1 (centres undefined),-3.5,0.2,-0.5%,8.28µM*,24.5%
Cc1ccc2oc(C(=O)N(Cc3ccc(N(C)C)cc3)C3CCS(=O)(=O)C3)c(C)c2c1 (centres undefined),16.0,15.8*,4.65µM*,u,-15.1%
Fc1ccc(-c2csc(Nc3ccccn3)n2)c(F)c1,39.6*,45.9*,12.0%,273.4%,-1.0%
N/C(=N\OC(=O)c1cccc(Cn2cc(C(F)(F)F)ccc2=O)c1)c1ccccc1,40.8*,32.1*,u,u,-3.2%
COc1ccc(CNc2ccc(C)cc2)cc1Br,43.0*,23.1*,29.9%,27.4%,13.4%
Cc1cc(C)n(-c2ccc(NC(=O)C3CCN(Cc4ccc(C)o4)CC3)cc2)n1,-3.1,1.1,14.7µM*,13.1µM*,2.7%
COCCOc1ccc(C(F)(F)F)cc1NC(=O)Cc1ccc(S(=O)(=O)N2CCOCC2)s1,x,x,8.28µM*,11.7µM*,x
CSc1c(CC(=O)Nc2ccccc2C(F)(F)F)n(Cc2ccccc2)c2ccccc12,-5.1,1.0,9.28µM*,u,1.9%
Cc1ncc([N+](=O)[O-])n1CCOC(N)=O,-3.9,-1.9,44.1%,5.8%,2.6%
O=C(CSc1ccc(-c2ccc(-n3cccn3)cc2)nn1)Nc1ccccc1F,x,x,5.9%,43.2%,x
CCC(C)NC(=O)c1cc(-c2ccccc2O)on1 (centres undefined),84.4*,52.1*,u,x,-13.2%
COC(=O)[C@@]1(Cc2ccc(F)cc2)[C@H]2c3cc(C(=O)N(C)C)[nH]c3C[C@H]2CN1C(=O)c1ccccc1,-8.2,-0.6,13.1µM*,13.1µM*,1.3%
CN(C)S(=O)(=O)c1ccc(N2CCCC2)c(C(=O)NNC(=O)COc2ccc(Cl)cc2)c1,2.2,-2.2,2.0%,-1.9%,3.4%
Cc1nc([N+](=O)[O-])cn1Cc1cccc2ccccc12,-13.8,1.2,21.3%,10.4µM*,-0.3%
Cc1nc2ccccc2c(C)c1CC(=O)N(CC(C)C)c1c(N)n(Cc2ccccc2)c(=O)[nH]c1=O,x,x,11.7µM*,u,x
COc1ccccc1C(=O)Nc1ccc(C(=O)c2ccccc2)cc1,61.9*,27.3*,-2.4%,-28.2%,-1.6%
COc1ccc(S(=O)(=O)n2cnc(C)c2)cc1,1.4,7.1,0.0%,-3.9%,-1.7%
O=C(NNC1CC(=O)N(c2cccc(Cl)c2)C1=O)c1cccs1 (centres undefined),38.8*,11.2,8.3%,7.5%,30.0%
